Source: PubChem (National Center for Advancing Translational Sciences (NCATS))
Sampled rows, rich in hits. Any-hit rate of the full collection: about 11%.
12-hLO inh = inhibitors of human 12-lipoxygenase (ALOX12); P18054; purified 12-hLO, xylenol orange hydroperoxide absorbance; Potency, µM (top dose mostly 57.1 µM), usual class: inhibitors; 150,000 compounds, 0.12% hits; AID 1452; note: nearly all actives have a fitted effect of over 55% in size
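Hydroperoxide formation by human 12-lipoxygenase from 40 uM arachidonic acid was followed colorimetrically via ferric-xylenol orange complex, using the 573/405 nm absorbance ratio. Enzyme concentration was 150 nM, with 30 min reaction at room temperature.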
IMPase cell inh = cell-permeable inhibitors of inositol monophosphatase (IMPase) | P97697 | CHO-M1 cells, IP1 accumulation, HTRF TR-FRET ratio | inhibition (IP1 accumulation), % at 46.1 µM | 120,000 tested, under 10 active | AID 901; active = well fitted curve in the direction sought with a large enough effect in the signal ratio, not every such curve was filed as active; inconclusive = small, poorly fitted or top-dose-only effect, or a change in a side signal; inactive = no such curve, though single readings can be large or run the other way; the % refers to the signal ratio;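 note: cells stimulated with carbachol in lithium chloride buffer; higher means more IMPase inhibition seen as more IP1 and lower FRET ratio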
Target sequence (P97697 whole entry, looked up): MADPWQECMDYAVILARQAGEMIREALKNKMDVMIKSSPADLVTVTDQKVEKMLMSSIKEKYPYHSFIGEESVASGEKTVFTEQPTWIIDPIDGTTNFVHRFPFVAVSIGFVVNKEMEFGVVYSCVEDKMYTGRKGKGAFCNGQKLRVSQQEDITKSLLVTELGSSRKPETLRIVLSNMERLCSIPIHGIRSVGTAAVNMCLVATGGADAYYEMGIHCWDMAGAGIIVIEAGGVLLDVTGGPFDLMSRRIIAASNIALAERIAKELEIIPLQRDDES
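Seeded CHO-M1 cells were dosed with compound at up to 46 uM, stimulated with carbachol for 30 min, then lysed in IP-One detection reagents. Higher IP1 lowers the TR-FRET signal.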
PNC assembly inh = inhibitors of perinucleolar compartment assembly | PC3M PTB-GFP, PNC prevalence imaging, 16 h; stronger effect = lower value | activity change (PNC), negative = inhibition, % at 10 µM | 140,000 compounds, 3.1% hits | AID 2417;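 active = readout at or below -70, meaning at least 70% loss of cells showing the perinucleolar compartment, a nuclear body marking cancer cells; inconclusive = readout between -30 and a set limit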
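Read-out is percentage of cells bearing a perinucleolar compartment, from automated 20x imaging of fixed, Hoechst-stained PC3M PTB-GFP cells. Cells were seeded 4 h, then exposed 16 h to compound (23 nl of library stock) in duplicate plates.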
ALDH1A1 inh = blocks purified human ALDH1A1 activity. AID 1030. P00352. Purified ALDH1A1, NADH fluorescence, propionaldehyde substrate. Potency, µM (titrated, usually from 75.3 µM), actives largely listed as inhibitors. 220,000 compounds, 7.3% hits; active = well fitted inhibition curve with a large enough effect, not every such curve was filed as active; inconclusive = small, poorly fitted or top-dose-only effect, or another doubt; inactive = no such curve, though single readings can be large or run the other way
HPGD inh = HPGD (human) dehydrogenase inhibition; P15428; purified HPGD, NADH fluorescence kinetic, PGE2 substrate; Potency, µM, hits mostly inhibitors; 150,000 compounds, 4.3% hits; AID 894; active = well fitted inhibition curve with a large enough effect, not every such curve was filed as active; inconclusive = small, poorly fitted or top-dose-only effect, or another doubt; inactive = no such curve, though single readings can be large or run the other way
Target sequence (P15428 whole entry, looked up): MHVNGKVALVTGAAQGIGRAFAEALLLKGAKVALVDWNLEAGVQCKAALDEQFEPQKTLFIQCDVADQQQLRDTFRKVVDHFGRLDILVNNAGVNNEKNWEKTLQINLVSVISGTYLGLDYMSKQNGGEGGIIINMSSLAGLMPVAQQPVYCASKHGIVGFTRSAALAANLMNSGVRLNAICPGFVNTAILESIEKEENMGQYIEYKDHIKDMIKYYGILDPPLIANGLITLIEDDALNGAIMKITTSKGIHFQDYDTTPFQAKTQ
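20 nM HPGD preincubated 15 min at room temperature with compound in 50 mM Tris-HCl pH 8, 0.01% Tween 20. Started with 1 mM NAD+ and 30 uM prostaglandin E2; NADH fluorescence (360/450 nm) read 5 times over 30-s intervals, last minus first.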
IMPase Li cell = membrane-permeable IMPase blocker, potentiated with lithium | CHO-M1 cells, IP1 TR-FRET (IP-One), carbachol + lithium | Potency, µM (titrated, usually from 59.4 µM), hits mostly inhibitors | 210,000 compounds, 0.35% hits;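 note: IP1 builds up when IMPase is blocked and the TR-FRET signal falls; nearly all actives have a fitted effect of over 50% in size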
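Test compounds were applied to CHO-M1 cells previously cultured for 16–30 h at 2000 per well. A small lithium amount accompanied them; after 30 min at 37C, IP1 was quantified by TR-FRET.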
A number is an active result; [ ] = dose if it differs, or a comment. Unless noted, calls come from the whole dose curve; as a rule, active = well fitted curve in the direction sought with a large enough effect; inconclusive = small, poorly fitted or top-dose-only effect, or another doubt; inactive = no such curve, though single readings can be large; an effect the other way counts as inactive or inconclusive.

Screening CC(/C=C/C=C(C)/C=C/C(=O)O)=C\C=C\C=C(C)\C=C\C=C(C)\C=C\C(=O)O returned 12-hLO inh inactive, ALDH1A1 inh 32µM, HPGD inh inactive and IMPase Li cell inactive.
Screening O=C(c1ccco1)N1CCN(C(=O)N2CCOCC2)CC1 returned 12-hLO inh inactive, IMPase cell inh inactive, PNC assembly inh inactive, ALDH1A1 inh 32µM, HPGD inh inactive and IMPase Li cell inactive.
COC(=O)c1ccc2nc(NC(=O)COC(=O)CSc3nc(C)cc(C)n3)sc2c1 was read as 12-hLO inh inactive, PNC assembly inh inactive, ALDH1A1 inh inactive, HPGD inh inactive and IMPase Li cell inactive.
For Cc1ccc(C(=O)Nc2ccc3oc(-c4ccncc4)nc3c2)c(Cl)c1 the results were IMPase cell inh inactive.
Screening COc1cc(O)ccc1-c1nc2cc(C)ccn2c1Nc1ccccc1C returned IMPase cell inh inactive.
`COc1ccc(NS(=O)(=O)c2ccc(N/N=C(\C)c3ccncc3)c([N+](=O)[O-])c2)cc1` gave 12-hLO inh inactive, PNC assembly inh inactive, ALDH1A1 inh inactive, HPGD inh 6.31µM and IMPase Li cell inactive.
`CSc1ccc(-c2ccco2)nn1` gave ALDH1A1 inh inconclusive and IMPase Li cell inactive.
COC(=O)c1ccc(NC(=S)Nc2ccccc2)cc1 was read as 12-hLO inh inactive, IMPase cell inh inactive, PNC assembly inh inactive, ALDH1A1 inh inactive, HPGD inh inactive and IMPase Li cell inactive.
For CC(C)c1ccc(CN(C(=O)c2cc3ccccc3oc2=O)C2CCS(=O)(=O)C2)cc1 (stereo not drawn) the results were 12-hLO inh inactive, IMPase cell inh inactive, PNC assembly inh inactive, ALDH1A1 inh inconclusive, HPGD inh inactive and IMPase Li cell inactive.
Screening COc1ccc2cc(/C=N/NC(=O)c3c(Cl)cnn3C)c(Cl)nc2c1 returned 12-hLO inh inactive, PNC assembly inh -86, ALDH1A1 inh inconclusive, HPGD inh inconclusive and IMPase Li cell inactive.
For C[C@@H](CCC(=O)O)C(=O)O the results were 12-hLO inh inactive[11.4 µM], ALDH1A1 inh inactive[13.5 µM], HPGD inh inactive and IMPase Li cell inactive.
`COc1ccc(C/C(N)=N/OC(=O)C(c2ccccc2)c2ccccc2)cc1OC` gave 12-hLO inh inactive, IMPase cell inh inactive, PNC assembly inh inactive and ALDH1A1 inh 6.3µM.
Cc1occc1-c1nnc(SCC(=O)N2CCc3ccccc32)o1 was read as 12-hLO inh inactive, IMPase cell inh inactive, PNC assembly inh inactive, ALDH1A1 inh 0.79µM, HPGD inh inactive and IMPase Li cell inactive.
`Cc1ccc(-n2nnc3c(SCC(=O)NCC4CCCO4)ncnc32)cc1` (stereo not drawn) gave 12-hLO inh inactive, IMPase cell inh inactive, PNC assembly inh inactive, ALDH1A1 inh inactive, HPGD inh 1.3µM and IMPase Li cell inactive.
O=C(CSc1nnnn1C1CCCC1)Nc1ccc(F)cc1 was read as 12-hLO inh inactive, IMPase cell inh inactive, PNC assembly inh inactive, ALDH1A1 inh inconclusive, HPGD inh inactive and IMPase Li cell inactive.
For NCCC[C@@H](CC(=O)N[C@@H]1CCCC[C@H]1C(=O)N[C@H](CC(=O)N[C@@H](CCC(=O)O)CC(=O)O)Cc1c[nH]c2ccccc12)NC(=O)C[C@H](CO)NC(=O)[C@@H]1CNCC[C@H]1N the results were 12-hLO inh inactive, ALDH1A1 inh inconclusive, HPGD inh inactive and IMPase Li cell inactive.
Screening O=C(NC(=S)Nc1ccc(C(=O)N2CCOCC2)cc1)c1ccc([N+](=O)[O-])cc1 returned 12-hLO inh inactive, IMPase cell inh inactive, PNC assembly inh inconclusive, ALDH1A1 inh 10µM, HPGD inh 0.708µM and IMPase Li cell inactive.
`O=C(O)c1ccccc1C(=O)N1CCN(c2ccccc2)CC1` gave 12-hLO inh inactive, IMPase cell inh inactive, PNC assembly inh inactive, ALDH1A1 inh 15.8µM, HPGD inh inactive and IMPase Li cell inactive.
Screening C=CCNC(=S)Nc1ccc(Cl)cc1F returned ALDH1A1 inh inactive and IMPase Li cell inactive.
For CCCSc1nc(SCC(=O)NCc2ccccc2)c2c3c(sc2n1)COC(C)(CC)C3 (stereo not drawn) the results were 12-hLO inh inactive, IMPase cell inh inactive, PNC assembly inh inactive, ALDH1A1 inh inactive, HPGD inh inactive and IMPase Li cell inactive.
CCOC(=O)C1CCN(CC(=O)Nc2cc(C)nn2-c2nc3ccccc3s2)CC1 was read as 12-hLO inh inactive, IMPase cell inh inconclusive, PNC assembly inh inactive, ALDH1A1 inh inactive, HPGD inh inactive and IMPase Li cell inactive.
